We go through seven compounds from PubChem BioAssay (Tox21).

“And” between values parts separate entries of the source, which are not always exact repeats. Equal entries are not always repeated. Records with an inconclusive call do not appear. Where a structure was tested more than once in an assay, its records may differ in their call. The source made the active and inactive calls. Unless noted, the call rests on the fitted dose curve; in most records, active means well fitted curve in the direction sought with a large enough effect in the repeat runs; inconclusive means weak or mixed curves; inactive means no such curve, though single readings can be large; an effect the other way counts as inactive or inconclusive.

Assay [1] concerns the target Estrogen receptor beta (Homo sapiens) (UniProt Q92731). The assay is described as follows: qHTS assay to identify small molecule antagonists of the estrogen receptor beta (ER-beta) signaling pathway (AID 1259378; active means well fitted inhibition curve with a large enough effect in the signal ratio in the repeat runs, not every such curve was filed as active; the % refers to the signal ratio; further: potency means the concentration at half of the fitted maximal effect). The procedure, abridged: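 ER-beta-UAS-bla HEK293T (GripTite) cells in 2% charcoal-stripped FBS medium were preincubated 6 hr at 37C, dosed with compound, then stimulated with 1 nM E2 (final) for 16 hr; beta-lactamase reporter read by B/G FRET fluorescence after 2 hr substrate loading.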

Assay [2] is described as follows: qHTS assay to identify small molecule agonists of the androgen receptor (AR) signaling pathway in the presence of an antagonist - cell viability counter screen (AID 1259379). Further: nearly all actives have a fitted effect of over 25% in size. Further: potency means the concentration at half of the fitted maximal effect. The procedure, abridged:
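MDA-kb2 viability measured by CellTiter-Fluor fluorescence in the same wells as the luciferase signal; nilutamide 3.0uM final; 15-point compound titration; 16 hr at 37C.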
A general note: In qHTS, concentration-response curves come from the screen itself.

Assay [3] is described as follows: qHTS assay to identify small molecule agonists of the estrogen receptor beta (ER-beta) signaling pathway - cell viability counter screen (AID 1259380). Further: nearly all actives have a fitted effect of over 30% in size. Further: potency means the concentration at half of the fitted maximal effect. The gist of the method: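 Measured: luminescence from CellTiter-Glo after 30 min at room temperature, added to wells already read for the LiveBLAzer FRET reporter (2 hr substrate); ER-beta-UAS-bla HEK293T cells had 16 hr compound treatment at 37C, 5% CO2.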

The nature of assay [4]: qHTS assay to identify small molecule antagonists of the estrogen receptor beta (ER-beta) signaling pathway - cell viability counter screen (AID 1259382). Further: nearly all actives have a fitted effect of over 55% in size. Further: potency means the concentration at half of the fitted maximal effect. The gist of the method:
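Readout: luminescence, CellTiter-Glo, same wells as bla assay. System: ER-beta-UAS-bla GripTite HEK293T, 2% charcoal-stripped FBS. Exposure: compounds plus 1nM 17-beta-estradiol, 16 hr, 37C.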

Assay [5] can be described thus: qHTS assay to identify small molecule agonists or antagonists of the thyroid stimulating hormone receptor (TSHR) signaling pathway - wild type cell line counter screen (AID 1259384; calls by dose curve). The gist of the method: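 Wild-type HEK293 cells were plated 18 h at 37 C/5% CO2, pin-dosed with compound plus Ro20-1724 medium, held 30 min at room temperature, then given cAMP-d2 and anti-cAMP-cryptate; fluorescence was read after 1 h. Fifteen concentrations, triplicate.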

The target of assay [6] is Thyrotropin receptor (Homo sapiens) (UniProt P16473). The assay is described as follows: qHTS assay to identify small molecule antagonists of the thyroid stimulating hormone receptor (TSHR) signaling pathway (AID 1259385; calls by dose curve; further: nearly all actives have a fitted effect of over 20% in size). The gist of the method:
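TSHR-HEK293 cells were plated and held 18 h at 37C/5% CO2, then given compound plus Ro20-1724 and stimulated with TSH at 1.5 ng/mL final. After 30 min at room temperature, cAMP was detected with cAMP-d2/anti-cAMP-cryptate (1 h) by fluorescence.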

The nature of assay [7]: qHTS assay to identify small molecule agonists of the estrogen receptor alpha (ER-alpha) signaling pathway in the presence of an antagonist - cell viability counter screen (AID 1259386).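 Further: cells exposed to compounds for 22 h at 37 °C before the viability read; nearly all actives have a fitted effect of over 30% in size.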 Further: potency means the concentration at half of the fitted maximal effect. The procedure, abridged: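 The test measures whether compounds kill ER-alpha reporter cells (VM7Luc4E2) under antagonist co-treatment (ICI-182,780, 10.0nM). Fluorescence from CellTiter-Fluor is read after a 22hr exposure.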

In assay [8] the target is Progesterone receptor (Homo sapiens) (UniProt P06401). The assay is described as follows: qHTS assay to identify small molecule agonists of the progesterone receptor (PR) signaling pathway (AID 1346784; calls by dose curve; further: nearly all actives have a fitted effect of over 30% in size). The gist of the method:
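Fluorescence from LiveBLAzer B/G FRET substrate cleavage (2 hr, RT) reported PR activation in PR-UAS-bla HEK 293T cells treated 16 hr at 37C/5% CO2 with compounds; medium contained 2% charcoal-stripped FBS.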

The target is the same in assay [9]. Briefly: qHTS assay to identify small molecule antagonists of the progesterone receptor (PR) signaling pathway (AID 1346795; active means well fitted inhibition curve with a large enough effect in the signal ratio in the repeat runs, not every such curve was filed as active; the % refers to the signal ratio; further: potency means the concentration at half of the fitted maximal effect). The procedure, abridged: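 Fluorescence intensity measured 2 hr after adding beta-lactamase FRET substrate to PR-UAS-bla HEK293T cells that had been co-treated 16 hr with compound and 1 nM R5020 (final concentration) in 2% charcoal-stripped FBS.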

Assay [10] in a line: qHTS assay to identify small molecule antagonists of the progesterone receptor (PR) signaling pathway - cell viability counter screen (AID 1346798). Further: series mostly up to about 92 µM; nearly all actives have a fitted effect of over 50% in size. The gist of the method:
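CellTiter-Glo luminescence; PR-UAS-bla HEK293T, 3,000 cells/well; compound + R5020, 16 hr, 37C/5% CO2; 30 min RT before read.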

The nature of assay [11]: qHTS assay to identify small molecule agonists of the progesterone receptor (PR) signaling pathway - cell viability counter screen (AID 1346799; calls by dose curve; further: nearly all actives have a fitted effect of over 45% in size). The procedure, abridged:
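In parallel with the beta-lactamase readout, cytotoxicity toward PR-UAS-bla HEK293T cells was measured by CellTiter-Glo luminescence following 16 hr compound incubation in 2% charcoal-stripped FBS medium.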

A short description of assay [12]: qHTS assay to identify small molecule antagonists of the TGF-beta/Smad signaling pathway - cell viability counter screen (AID 1346824). Further: nearly all actives have a fitted effect of over 50% in size. The gist of the method:
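SBE-bla HEK 293T cells were plated overnight at 37 C, then given compounds in DMSO plus TGF-beta1 (added as 0.25 ng/mL solution) for 5 hr. After the bla read, CellTiter-Glo was added to the same wells and luminescence read after 30 min at room temperature.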

Assay [13] is described as follows: qHTS assay to identify small molecule agonists of the TGF-beta/Smad signaling pathway - cell viability counter screen (AID 1346829). Further: top concentration of the series differs between compounds; nearly all actives have a fitted effect of over 45% in size. The procedure, abridged:
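Tox21 qHTS format: SBE-bla HEK 293T cells treated with DMSO-dissolved compounds for 5 hr; CellTiter-Glo luminescence after 30 min at room temperature.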

A short description of assay [14]: qHTS assay to identify small molecule agonists of the TGF-beta/Smad signaling pathway (AID 1346859; active means well fitted activation curve with a large enough effect in the signal ratio in the repeat runs, not every such curve was filed as active; the % refers to the signal ratio; further: series mostly up to about 77 µM). The procedure, abridged:
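After overnight seeding, SBE-bla HEK 293T cells are dosed with compounds in DMSO and kept 5 hr at 37 C, 5% CO2. LiveBLAzer-type FRET substrate is then applied for 2 hr at room temperature.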

In assay [15] the target is Thyrotropin-releasing hormone receptor (Homo sapiens) (UniProt P34981). The assay is described as follows: qHTS assay to identify small molecule antagonists of the thyrotropin-releasing hormone receptor (TRHR) signaling pathway (AID 1346877; active means well fitted inhibition curve with a large enough effect in the repeat runs, not every such curve was filed as active; further: series mostly up to about 51 µM). The gist of the method:
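Overnight-plated (18 h, 37 °C) HEK293 cells expressing TRHR were dye-loaded 2 h, treated with compound, then stimulated with TRH at 1 nM final. Fluorescence intensity was captured every second for 3 min.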

Assay [16] has the same target. The assay is described as follows: qHTS assay to identify small molecule agonists of the thyrotropin-releasing hormone receptor (TRHR) signaling pathway (AID 1346891; calls by dose curve;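 further: HEK293 cells expressing TRHR with calcium dye readout; series mostly up to about 58 µM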). The gist of the method:
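Compounds were tested as agonists at 15 concentrations, in triplicate, on TRHR-Hek293 cells; calcium-sensitive dye fluorescence was recorded for 3 min following addition.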

Assay [17] in a line: Human pregnane X receptor (PXR) small molecule agonists, qHTS cell viability counter screen (AID 1346977). Further: nearly all actives have a fitted effect of over 50% in size. Further: potency means the concentration at half of the fitted maximal effect. The gist of the method:
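Viability counter screen: CellTiter-Fluor signal in PXR-Luc HepG2 cells, 24hr compound exposure, 37C, 5% CO2.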

The target of assay [18] is Estrogen receptor (Homo sapiens) (UniProt P03372). The assay is described as follows: qHTS assay to identify small molecule agonists of the estrogen receptor alpha (ER-alpha) signaling pathway in the presence of an antagonist (AID 1259383; calls by dose curve; further: top concentration of the series differs between compounds; nearly all actives have a fitted effect of over 15% in size). The procedure, abridged:
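Quantitative HTS confirmation: compounds titrated at 15 concentrations onto estrogen-deprived VM7Luc4E2 cells carrying a four-ERE luciferase construct, with ICI-182,780 present at 10.0nM final. Signal is luminescence after 22hr exposure.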

Sequence of Thyrotropin-releasing hormone receptor (Homo sapiens) (P34981 whole entry, looked up): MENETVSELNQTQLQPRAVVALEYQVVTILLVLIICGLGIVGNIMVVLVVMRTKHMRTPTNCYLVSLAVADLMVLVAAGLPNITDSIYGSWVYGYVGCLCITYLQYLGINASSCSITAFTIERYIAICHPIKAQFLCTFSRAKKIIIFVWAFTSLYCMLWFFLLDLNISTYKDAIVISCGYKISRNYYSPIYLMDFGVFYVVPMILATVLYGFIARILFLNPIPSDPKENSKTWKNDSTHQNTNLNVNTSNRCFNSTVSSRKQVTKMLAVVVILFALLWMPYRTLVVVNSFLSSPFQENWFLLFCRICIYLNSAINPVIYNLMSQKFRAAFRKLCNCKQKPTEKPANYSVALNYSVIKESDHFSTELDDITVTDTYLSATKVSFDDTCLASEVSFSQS
Sequence of Progesterone receptor (Homo sapiens) (P06401 whole entry, looked up): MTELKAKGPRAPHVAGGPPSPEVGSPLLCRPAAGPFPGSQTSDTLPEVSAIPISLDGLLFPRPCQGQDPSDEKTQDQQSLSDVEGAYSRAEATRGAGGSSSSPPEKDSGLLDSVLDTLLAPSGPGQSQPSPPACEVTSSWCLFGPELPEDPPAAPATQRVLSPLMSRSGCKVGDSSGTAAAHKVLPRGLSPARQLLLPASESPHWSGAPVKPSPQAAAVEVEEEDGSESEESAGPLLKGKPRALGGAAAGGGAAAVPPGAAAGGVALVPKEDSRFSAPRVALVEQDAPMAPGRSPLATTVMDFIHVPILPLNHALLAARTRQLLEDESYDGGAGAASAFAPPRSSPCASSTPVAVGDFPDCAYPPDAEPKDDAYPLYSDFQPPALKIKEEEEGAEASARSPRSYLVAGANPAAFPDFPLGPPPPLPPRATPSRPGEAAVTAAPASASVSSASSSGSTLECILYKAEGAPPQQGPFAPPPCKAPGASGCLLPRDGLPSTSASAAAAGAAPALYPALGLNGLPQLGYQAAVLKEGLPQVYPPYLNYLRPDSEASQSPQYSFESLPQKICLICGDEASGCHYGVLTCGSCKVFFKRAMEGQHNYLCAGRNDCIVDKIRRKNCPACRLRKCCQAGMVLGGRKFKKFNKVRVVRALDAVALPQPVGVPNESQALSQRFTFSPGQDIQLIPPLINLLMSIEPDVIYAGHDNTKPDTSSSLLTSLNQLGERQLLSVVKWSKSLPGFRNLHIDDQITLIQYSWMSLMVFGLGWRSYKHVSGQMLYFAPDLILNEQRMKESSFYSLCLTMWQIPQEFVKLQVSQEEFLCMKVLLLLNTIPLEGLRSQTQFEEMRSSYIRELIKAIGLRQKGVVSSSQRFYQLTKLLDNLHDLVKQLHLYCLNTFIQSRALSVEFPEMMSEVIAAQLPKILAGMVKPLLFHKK
Sequence of Thyrotropin receptor (Homo sapiens) (P16473 whole entry, looked up): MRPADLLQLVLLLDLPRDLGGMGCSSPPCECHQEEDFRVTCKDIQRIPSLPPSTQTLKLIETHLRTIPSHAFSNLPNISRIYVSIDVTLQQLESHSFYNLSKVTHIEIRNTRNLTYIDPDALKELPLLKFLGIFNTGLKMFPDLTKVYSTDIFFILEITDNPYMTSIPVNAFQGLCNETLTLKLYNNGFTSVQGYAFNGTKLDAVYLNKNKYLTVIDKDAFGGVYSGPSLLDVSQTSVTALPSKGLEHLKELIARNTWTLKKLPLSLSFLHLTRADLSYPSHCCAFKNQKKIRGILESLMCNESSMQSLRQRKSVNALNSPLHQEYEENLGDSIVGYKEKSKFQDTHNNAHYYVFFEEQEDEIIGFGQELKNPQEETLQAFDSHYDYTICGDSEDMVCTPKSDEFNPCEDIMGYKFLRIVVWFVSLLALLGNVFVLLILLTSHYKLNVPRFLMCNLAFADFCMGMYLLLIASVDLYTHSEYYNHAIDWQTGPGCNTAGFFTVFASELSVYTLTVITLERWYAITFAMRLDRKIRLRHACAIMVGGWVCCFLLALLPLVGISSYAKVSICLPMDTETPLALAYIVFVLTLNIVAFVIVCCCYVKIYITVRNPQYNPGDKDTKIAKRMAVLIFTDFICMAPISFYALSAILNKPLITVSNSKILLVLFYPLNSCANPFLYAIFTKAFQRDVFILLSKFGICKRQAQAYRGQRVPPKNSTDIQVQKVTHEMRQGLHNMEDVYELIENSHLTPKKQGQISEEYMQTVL
Sequence of Estrogen receptor beta (Homo sapiens) (Q92731 whole entry, looked up): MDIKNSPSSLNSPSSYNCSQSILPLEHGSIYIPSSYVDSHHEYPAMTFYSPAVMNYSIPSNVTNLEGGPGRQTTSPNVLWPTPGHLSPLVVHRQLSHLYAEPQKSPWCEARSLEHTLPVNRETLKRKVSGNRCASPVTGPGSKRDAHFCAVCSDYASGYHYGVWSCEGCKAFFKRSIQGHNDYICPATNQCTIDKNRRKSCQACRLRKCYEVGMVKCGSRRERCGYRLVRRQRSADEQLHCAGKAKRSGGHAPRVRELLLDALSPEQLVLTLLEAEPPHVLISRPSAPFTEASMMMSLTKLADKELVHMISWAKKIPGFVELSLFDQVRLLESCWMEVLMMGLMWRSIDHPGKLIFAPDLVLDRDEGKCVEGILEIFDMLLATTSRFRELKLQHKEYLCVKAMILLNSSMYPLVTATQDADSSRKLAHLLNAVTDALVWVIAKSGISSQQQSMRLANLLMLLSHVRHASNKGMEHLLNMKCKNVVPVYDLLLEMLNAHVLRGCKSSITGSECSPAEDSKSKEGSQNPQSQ
Sequence of Estrogen receptor (Homo sapiens) (P03372 whole entry, looked up): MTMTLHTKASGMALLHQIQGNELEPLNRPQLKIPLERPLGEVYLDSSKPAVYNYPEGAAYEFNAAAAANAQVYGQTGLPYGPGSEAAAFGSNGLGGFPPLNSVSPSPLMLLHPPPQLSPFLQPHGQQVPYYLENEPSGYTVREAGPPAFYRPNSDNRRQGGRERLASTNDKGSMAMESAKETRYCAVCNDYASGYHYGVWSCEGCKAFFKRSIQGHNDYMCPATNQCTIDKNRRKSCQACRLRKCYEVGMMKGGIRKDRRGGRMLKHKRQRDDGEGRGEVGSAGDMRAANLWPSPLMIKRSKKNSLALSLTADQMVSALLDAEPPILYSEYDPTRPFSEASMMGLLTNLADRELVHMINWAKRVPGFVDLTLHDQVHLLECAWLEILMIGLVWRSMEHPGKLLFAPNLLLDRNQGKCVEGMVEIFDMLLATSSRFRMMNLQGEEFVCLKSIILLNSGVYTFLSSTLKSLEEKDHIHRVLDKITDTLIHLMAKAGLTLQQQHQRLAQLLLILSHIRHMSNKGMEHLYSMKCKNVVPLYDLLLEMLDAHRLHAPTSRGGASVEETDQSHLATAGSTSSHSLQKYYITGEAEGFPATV

As for `CCCCOC(=O)CC`, the Potency entry in assay [1], in assay [2], in [3], in assay [4], in assay [6] and in assay [7] was “inactive” each time. The Potency result in [8], in assay [9], in assay [10], in [11], in assay [12] and in [13] was “inactive” throughout. The Potency entry in assay [14], in assay [15] and in assay [17] was “inactive” each time. Further, the call in [5] and in [16] was inactive.

Turning to `COc1cc(C)ccc1O`, the Potency result in assay [1], in assay [2], in assay [4], in [18], in assay [6] and in assay [7] was “inactive” in each case. The Potency entry in assay [8], in assay [9], in [10], in assay [12], in assay [13] and in assay [14] was “inactive” throughout. The Potency entry in [15] and in assay [17] was “inactive” in each case. In addition, the outcome in assay [5] and in assay [16] was inactive.

As to `CCCCOC(=O)CO`, the Potency entry in assay [1], in [2], in assay [4], in assay [18], in assay [7] and in [8] was “inactive” each time. Also, the Potency entry in [9], in [10], in [11], in assay [12], in assay [13] and in assay [15] was “inactive” each time. Further, the Potency entry in [17] was “inactive”. In addition, the call in assay [16] was inactive.

In the case of `COc1cccc2c1C(=O)c1c(O)c3c(c(O)c1C2=O)C[C@@](O)(C(C)=O)C[C@@H]3O[C@H]1C[C@H](N)[C@H](O)[C@H](C)O1`, the Potency was 4.22 µM (active) in [1]; 30.8 µM (active) and 11.9 µM (active) in assay [2]; 77.4 µM (active) and inactive in [3]; 27.5 µM (active) and 21.1 µM (active) in assay [7]; 1.09 µM (active) and 2.66 µM (active) in assay [17]. Besides, the Potency result in assay [4], in assay [10], in [11], in assay [12], in [13] and in assay [15] was “inactive” throughout. The outcome in assay [16] was inactive.

On to `CCOC(=O)NNc1ccc(N(CC)CC(C)O)nn1` (configuration not stated), for which the Potency entry in assay [1], in assay [2], in assay [3], in [18], in [6] and in assay [7] was “inactive” in each case. Further, the Potency entry in [8], in assay [9], in [10], in assay [11], in assay [12] and in assay [13] was “inactive” in each case. The Potency entry in assay [14], in assay [15] and in assay [17] was “inactive” in each case. For the same compound, the result in assay [5] and in assay [16] was inactive.

For `CCCCCCCCCCCCOCCOCCOCCOCCOCCOCCOCCOCCOCCO`, the Potency is 8.41 µM (active) in assay [1]; 13.3 µM (active) in assay [2]; 26.6 µM (active) in assay [3]; 29.8 µM (active) in [4]; 23.7 µM (active) in assay [7]; 23.7 µM (active) in assay [9]. In addition, the Potency in assay [17] was 11.9 µM (active). Besides, the Potency entry in assay [18], in assay [6], in assay [13], in [14] and in [15] was “inactive” each time. The call in assay [5] and in [16] was inactive.

Turning to `OC/C=C/CO`, the Potency result in assay [1], in assay [2], in assay [3], in assay [4], in [18] and in [6] was “inactive” each time. For the same compound, the Potency entry in [7], in assay [8], in [9], in [10], in [12] and in assay [13] was “inactive” in each case. In addition, the Potency result in assay [14], in assay [15] and in assay [17] was “inactive” throughout. Also, the outcome in assay [5] and in assay [16] was inactive.
